# Only some compounds are listed: those with a hit (about 9.3% of all), similar ones and a draw of the others.
# NADH coupling – blocks coupling enzymes of NAD/NADH assays | AID 774 | coupled PK/LDH NADH assays, four targets | 65,000 compounds, 0.02% hits | IC50, µM (titrated, usually from 10 µM), for the others: top-dose inhibition;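 active = single-dose screening hits from any of four coupled enzyme assays that gave an IC50 when retested across doses; inconclusive = no clear call, values can overlap the other calls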;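 also: the DPM-DC format reads NADH fluorescence rather than 340 nm absorbance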
# Htt clearance – mutant huntingtin protein clearance; 47,000 compounds, 0.42% hits; inhibition, % at 1.5 µM; AID 853; HeLa Exon1htt(103Q)mCFP, aggregate imaging; zero = plate's median compound well;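 active = inhibition of aggregate fluorescence above about 70%, also judged a hit by eye on the cell image, limit read from the data, passing the limit was not always enough; inconclusive = no rule stated for this call; inactive = not judged a hit on image review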;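 also: cells exposed to compound for three days before fixation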
# M1 antagonist – blocks the rat M1 muscarinic receptor response to acetylcholine | 64,000 compounds, 3.4% hits | AID 628 | B-score at 10 µM | CHO-M1 cells, Fluo-4 calcium, ACh EC80 antagonist mode; active compounds read low;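 active = calcium fluorescence response, raw or row-and-column corrected B-score, differing from the plate sample mean either way at a set confidence level, mostly lower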
# Target sequence (P08482 whole entry, looked up): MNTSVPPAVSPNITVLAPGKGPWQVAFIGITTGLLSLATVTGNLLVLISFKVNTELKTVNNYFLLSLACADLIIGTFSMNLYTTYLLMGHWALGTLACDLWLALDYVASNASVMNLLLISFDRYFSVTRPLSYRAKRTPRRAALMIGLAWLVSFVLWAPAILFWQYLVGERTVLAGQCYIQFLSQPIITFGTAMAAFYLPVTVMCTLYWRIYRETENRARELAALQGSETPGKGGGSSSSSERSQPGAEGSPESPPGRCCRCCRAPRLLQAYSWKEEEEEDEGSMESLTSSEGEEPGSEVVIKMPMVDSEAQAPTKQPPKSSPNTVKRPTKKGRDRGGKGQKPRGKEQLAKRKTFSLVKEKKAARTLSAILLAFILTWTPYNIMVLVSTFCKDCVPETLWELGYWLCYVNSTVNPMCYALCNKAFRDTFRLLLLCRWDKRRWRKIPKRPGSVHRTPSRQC
# A340 absorber – compounds absorbing at 340 nm; fold change at 10 µM; compound absorbance at 340 nm, fold over control; 65,000 tested, under 10 active; AID 708;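 active = at 10 µM dose, initial 340 nm absorbance at least 2 fold that of control wells; inactive = change under 2 fold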;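 also: initial absorbance extrapolated from kinetic A340 decline of NADH oxidation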
# Fluor 339 460 – intrinsic fluorescence of library compounds, ex339/em460 – biochemical, MLSMR library, data from DPM-DC assay, artefact control, profiling panel; compound autofluorescence, ex339/em460 nm, NADH buffer; active compounds read high; 1 = no-compound wells, NADH background; fluorescence fold increase at 10 µM; 65,000 compounds, 5.5% hits; AID 709;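 active = at 10 µM, mean starting fluorescence two-fold or more over control wells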;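 also: signal is the first read of a kinetic run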
# M1 agonist – activates the M1 muscarinic receptor; CHO-M1 cells, Fluo-4 calcium fluorescence, agonist mode; active compounds read high; B-score at 10 µM; 64,000 compounds, 3% hits;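 active = fluorescence rise, raw or as B-score row- and column-corrected plate score, outside the 99.7% band of its plate's samples, either direction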
# The depositor's hits bear a star; ? = inconclusive; · = not tested or not shown.
SMILES,NADH coupling,Htt clearance,M1 antagonist,A340 absorber,Fluor 339 460,M1 agonist
CCOC(=O)C1CCCN(C(=O)c2cnn3c(C(F)F)cc(-c4ccc(C)cc4)nc23)C1 (configuration not stated),8%,39,0.79,1.1,2.3*,0.26
CC(C)c1nnc(N2C(=O)c3oc4ccccc4c(=O)c3C2c2ccco2)s1 (configuration not stated),1%,·,-0.53,1.1,1.1,-0.21
Cc1cc(F)ccc1S(=O)(=O)Nc1ccccc1C(=O)Nc1ncn[nH]1,5%,·,-0.11,1,2.3*,0.4
CC(C)CCNc1nc2c(cc1C#N)COC(C)(C)C2,3%,·,0.79,1,2.2*,-0.0029
CCNc1nc(NCC)nc(OCCNS(=O)(=O)c2cc(C)ccc2C)n1,2%,44,-1.7,1,1.1,-1.4
Clc1ccc(-c2nc(N3CCCCC3)nc3ccccc23)cc1,·,46,·,·,·,·
CC(=O)c1cccc(NC(=O)NCc2ccccn2)c1,11%,45,1.1,0.98,1.1,3.1*
Cn1c(/N=C/c2ccc3c(c2)OCO3)nc2ccccc21,9%,1,0.33,1.1,2.1*,-0.24
Cc1nc(NC2=NCN(Cc3ccccc3)CN2)nc2ccccc12,1%,·,0.7,1.1,1.1,4.5*
CN(C)c1nc(-c2ccccc2)c2cnn(Cc3ccccc3)c2n1,9%,·,-0.51,1,2.1*,0.06
Cc1cc(C)c2c(n1)nn1c(N3CCN(c4ccccc4C)CC3)cc(C)nc21,7%,-25,0.36,1,2.8*,0.15
CC1CCN(S(=O)(=O)c2ccc3ncn(CC(=O)N(C)Cc4ccccc4)c(=O)c3c2)CC1,5%,·,0.16,0.96,1.1,0.44
C=CCOC(=O)C1=C(C)Nc2ncnn2C1c1cc(Br)ccc1F (configuration not stated),3%,-20,0.3,1,1.1,0.95
CCCc1cc(=O)oc2cc(OCC(=O)N3CCc4ccccc43)ccc12,·,11,·,·,·,·
CCC(=O)NC(C)C(c1cccs1)N1CCOCC1 (configuration not stated),6%,·,0.38,1.1,0.97,0.1
O=C1CC(N2CCN(c3ccc(C(=O)c4ccc(F)cc4)cc3)CC2)C(=O)N1 (configuration not stated),6%,23,0.63,1.3,1.1,0
COC(=O)c1cc(OC)c(OC)cc1NC(=O)Nc1ccccc1OC,14%,-37,0.24,1,2.1*,-1.2
Cc1sc2nc(CN(C(=O)c3cccs3)C3CCCC3)[nH]c(=O)c2c1C,5%,-49,1.9*,1,1.1,0.66
CC1CN(c2oc(-c3cccs3)nc2C#N)CC(C)O1 (configuration not stated),7%,12,-0.26,1.1,2.4*,-0.8
OCCCc1nc2n(n1)C(c1cccs1)C=C(c1ccccc1)N2 (configuration not stated),9%,·,-15*,1.1,2.1*,431*
COc1ccc(S(=O)(=O)c2c(N)n(Cc3ccco3)c3nc4ccccc4nc23)cc1,14%,26,0.6,1.1,3.8*,-1.9
Cc1oc2cc(O)ccc2c(=O)c1Oc1ccccc1,3%,59,0.4,1.1,2.2*,0.37
CC(OC(=O)c1cc(=O)[nH]c2ccccc12)c1ccccc1 (configuration not stated),10%,-2,0.36,1.1,1.9,1
CCC(C)OC(=O)C1=C(C)NC(=O)CC1c1ccccc1OC (configuration not stated),4%,·,0.19,1,1.1,1.5
CC(C)Cn1c(N)c(C(=O)NCCN2CCOCC2)c2nc3ccccc3nc21,5%,·,0.88,0.99,2.9*,-0.45
SMILES,NADH coupling,Htt clearance,M1 antagonist,A340 absorber,Fluor 339 460,M1 agonist
CN1CCc2c(sc3c2C(=O)NC(c2ccccn2)N3)C1 (configuration not stated),12%,·,-0.34,1,2.4*,-0.55
O=C(c1cc(-c2cccnc2)nc2ccc(Br)cc12)N1CCC2(CC1)OCCO2,2%,40,0,1.1,1.1,1.3
CC(NC(=O)Cc1cccs1)C(c1cccs1)N1CCOCC1 (configuration not stated),3%,·,1.7*,1,1.1,-0.32
COC(=O)Cc1c(C)c2ccc(OCC(C)=O)c(C)c2oc1=O,7%,30,-0.01,1.1,3.8*,-0.31
COc1ccc2cc3cc(C(=O)NCC4COc5ccccc5O4)oc3nc2c1 (configuration not stated),5%,0,0.8,1,5*,0.54
Cc1ccc(-c2csc(N(CCCN3CCOCC3)C(=O)c3ccco3)n2)cc1,6%,36,0.42,1.1,1.1,2.3
N#Cc1ccccc1Cn1cc(C#N)c2ccccc21,·,31,·,·,·,·
CCCCC(=O)Nc1cc(N(C)C)nc2ccccc12,14%,·,0.28,1,3.8*,0.12
CCOC(=O)N1CCC(NC(=O)c2ccc(CS(=O)(=O)c3ccccc3C)o2)CC1,6%,?,0.48,1,0.97,0.14
C=CCOC(=O)COc1ccc2c(C)c(C)c(=O)oc2c1C,4%,·,-0.0069,1,2.4*,-0.15
COC(=O)C1=C(CSc2nccn2C)NC(=O)NC1c1cc(C)ccc1C (configuration not stated),·,8,·,·,·,·
COCCN1C=C(C(=O)OC)C(c2ccccc2C(F)(F)F)C(C(=O)OC)=C1,·,-33,·,·,·,·
Cc1ccc(-c2nc3cc(N)ccc3o2)c(C)c1,3%,·,-0.54,1,4*,2
C=CCn1c(=N)c(C(=O)OCC)cc2c(=O)n3cccc(C)c3nc21,0%,·,0.07,1.1,2.3*,-0.3
CN(CCCNC(=O)C1CCN(S(=O)(=O)N2CCC3(CC2)OCCO3)CC1)Cc1ccccc1,7%,·,-0.56,1.1,1,-0.035
COc1cccc(N2CCN(Cc3coc4c(Cl)cc(Cl)cc4c3=O)CC2)c1,6%,·,0.62,1,1.1,-0.28
O=c1cc(N2CCN(c3ccccc3F)CC2)[nH]c(=O)n1-c1ccc(Br)cc1,1%,4,0.35,1.1,1.1,-2.6*
COC(=O)c1ccc(CSc2nc3ccccc3c(=O)n2Cc2ccco2)o1,4%,·,-0.22,1,1,0.00064
O=S(=O)(CCn1cccc1)CCn1cccc1,4%,61,2.2*,0.91,0.94,-0.52
COCCn1c(SCc2nc3ccccc3s2)nc2ccccc21,6%,·,0.011,1.1,1.1,0.46
c1ccc2c(c1)ncn2Cc1nnc2sc(-c3ccc4c(c3)OCO4)nn12,12%,-84,0.045,1.1,3.8*,0.54
C=C(C)c1cccc(C(C)(C)NC(=O)N2CCN(C/C=C/c3ccccc3)CC2)c1,·,24,·,·,·,·
CCOC(=O)c1[nH]c2ccc(F)cc2c1NC(=O)CN1CCN(C/C=C/c2ccccc2)CC1,8%,·,-1.9,1,2.6*,-0.012
Cc1ccccc1S(=O)(=O)Nc1nc2ccccc2nc1N1CCOCC1,6%,·,-0.036,1.1,1.1,-0.96
Cc1ccc2[nH]c3c(N4CCOCC4)ncnc3c2c1,2%,·,0.11,1,2.5*,1.6
O=C(O)CC(CP(=O)(c1ccccc1)c1ccccc1)C(=O)O (configuration not stated),10%,0,0.78,1,0.81,0.25
COc1cccc(/C(O)=C2/C(=O)C(=O)N(CCN3CCOCC3)C2c2cccs2)c1 (configuration not stated),7%,·,1,1.1,1.1,0.28
Cc1c(NC(=O)CCCCCN2C(=O)C3C4C=CC(C4)C3C2=O)c(=O)n(-c2ccccc2)n1C (configuration not stated),8%,·,-0.14,1.1,1.1,-0.71

# Source: PubChem (several laboratories)
